In the supplement of paper PMC8285479:
Structures can show the parent of a compound that is named as a salt. ± gives the standard deviation of the averaged measurements. In all, about 1,900 compounds were measured (“normalised cell viability (NPI; 0 = phenylarsine oxide control, 1 = DMSO control)”: median about 1, lowest 2% from about 0.039 on). The full list was thinned out, with the lowest values kept by preference.

Tested on: NCI-H1944
Test: normalised cell viability (NPI; 0 = phenylarsine oxide control, 1 = DMSO control) (fraction of DMSO control); NCI-H1944 is a non-small cell lung cancer line; higher = more viable cells (less compound toxicity)
Conditions: 6 days
[1] = glucocorticoid arm: hydrocortisone 2.75 uM co-treatment, compound 1 µM
[2] = glucocorticoid arm: hydrocortisone 2.75 uM co-treatment, compound 5 µM
[3] = glucocorticoid arm: hydrocortisone 2.75 uM pre-treated 2 days and continued, compound 1 µM
[4] = glucocorticoid arm: hydrocortisone 2.75 uM pre-treated 2 days and continued, compound 5 µM
[5] = glucocorticoid arm: vehicle, compound 1 µM
[6] = glucocorticoid arm: vehicle, compound 5 µM
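Also: CTB read-out in 384-well plates, triplicate wells, NPI normalised per plate against 1 µM phenylarsine oxide (0) and 0.1% DMSO (1) controls.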

SMILES | normalised cell viability [1] | normalised cell viability [2] | normalised cell viability [3] | normalised cell viability [4] | normalised cell viability [5] | normalised cell viability [6]
O=C(c1ccc(Cl)cc1)N1CCN(c2ccc([N+](=O)[O-])c3ncccc23)CC1 | 1.01 ± 0.013 | 1.01 ± 0.027 | 0.992 ± 0.014 | 0.996 ± 0.014 | 0.997 ± 0.015 | 1 ± 0.021
CN(C)C(=O)C(CCN1CCC(O)(c2ccc(Cl)cc2)CC1)(c1ccccc1)c1ccccc1 [Loperamide HCl] | 1.02 ± 0.026 | 0.893 ± 0.035 | 1.047 ± 0.0058 | 0.984 ± 0.012 | 1.017 ± 0.0058 | 0.919 ± 0.0099
CN(C)C(=O)C(CCN1CCC(O)(c2ccc(Cl)cc2)CC1)(c1ccccc1)c1ccccc1 [Loperamide hydrochloride] | 0.9953 ± 0.0042 | 0.405 ± 0.032 | 1.017 ± 0.0058 | 0.87 ± 0.29 | 1 | 0.0171 ± 0.0045
OC1(c2ccc(Cl)cc2)CCN(Cc2c[nH]c3ccccc23)CC1 | 0.972 ± 0.021 | 0.852 ± 0.052 | 1.003 ± 0.0061 | 1.04 ± 0.086 | 0.9753 ± 0.0065 | 0.988 ± 0.01
O=C(CCCN1CCC(O)(c2ccc(Cl)cc2)CC1)c1ccc(F)cc1 [Haloperidol] | 0.996 ± 0.013 | 0.93 ± 0.023 | 1.01 | 1.01 ± 0.025 | 0.9843 ± 0.0035 | 0.985 ± 0.002
Nc1nc2[nH]cnc2c(=S)[nH]1 [Thioguanine] | 0.931 ± 0.0046 | 0.423 ± 0.024 | 0.9813 ± 0.0011 | 0.754 ± 0.04 | 0.9133 ± 0.0051 | 0.119 ± 0.011
Cc1[nH]c2ccccc2c1C1=C(NCCc2ccc(F)cc2)C(=O)N(C)C1=O | 0.964 ± 0.019 | 0.962 ± 0.053 | 0.988 ± 0.011 | 0.973 ± 0.021 | 0.977 ± 0.007 | 0.9803 ± 0.0047
Cc1[nH]c2ccccc2c1CCNCc1ccc(/C=C/C(=O)NO)cc1 [Panobinostat (LBH589)] | 0.00703 ± 0.0011 | 0.00134 ± 0.00097 | 0.00592 ± 0.0022 | 0.00214 ± 0.0018 | 0.00625 ± 0.001 | 9e-05 ± 0.00045
CC(C)N(CCCNC(=O)Nc1ccc(C(C)(C)C)cc1)C[C@H]1O[C@@H](n2ccc3c(N)ncnc32)[C@H](O)[C@@H]1O | 1.003 ± 0.0058 | 1.07 ± 0.025 | 0.984 ± 0.0053 | 1.04 ± 0.01 | 1.002 ± 0.0068 | 1.002 ± 0.0076
CCOC(=O)[C@]12CC1/C(=N\O)c1ccccc1O2 (some centres undefined) | 1.017 ± 0.0058 | 1.01 ± 0.024 | 1.007 ± 0.0058 | 1.02 | 0.997 ± 0.013 | 1.002 ± 0.0068
C[N+](C)(C)CCO.[Br-] [Choline bromide] | 1.017 ± 0.0058 | 1 ± 0.019 | 1.017 ± 0.0058 | 1.02 | 0.995 ± 0.0078 | 0.998 ± 0.014
CC(C(=O)Nc1cccc(/N=C/c2c(O)ccc3ccccc23)c1)c1ccccc1 (centres undefined) [Salermide] | 0.999 ± 0.014 | 1.01 ± 0.02 | 0.9942 ± 0.0055 | 1 ± 0.035 | 0.9967 ± 0.0083 | 1.002 ± 0.01
O=C(c1ccc(F)cc1)N1CCCC(c2nc(-c3ccc(F)cc3)no2)C1 (centres undefined) | 1.03 ± 0.015 | 1.023 ± 0.0058 | 1.02 ± 0.011 | 1.013 ± 0.0058 | 1.01 | 1.001 ± 0.0078
Cn1ncnc1[C@H]1c2n[nH]c(=O)c3cc(F)cc(c23)N[C@@H]1c1ccc(F)cc1 | 0.996 ± 0.012 | 0.934 ± 0.028 | 1.01 ± 0.017 | 1.05 ± 0.015 | 0.436 ± 0.0095 | 0.28 ± 0.016
CCN(CC)CCCC(C)Nc1ccnc2cc(Cl)ccc12 (centres undefined) [Chloroquine diphosphate] | 1 ± 0.015 | 0.752 ± 0.026 | 1.001 ± 0.009 | 0.963 ± 0.04 | 0.9793 ± 0.0076 | 0.947 ± 0.013
CCN(CC)CCCC(C)Nc1c2ccc(Cl)cc2nc2ccc(OC)cc12 (centres undefined) [Quinacrine dihydrochloride] | 0.999 ± 0.021 | 0.00304 ± 0.0019 | 1.01 ± 0.023 | 1.01 ± 0.014 | 0.995 ± 0.014 | 0.00159 ± 0.0012
CS(=O)(=O)CCNCc1ccc(-c2ccc3ncnc(Nc4ccc(OCc5cccc(F)c5)c(Cl)c4)c3c2)o1 [Lapatinib Ditosylate (Tykerb)] | 0.945 ± 0.0092 | 0.916 ± 0.017 | 0.981 ± 0.021 | 0.938 ± 0.028 | 0.911 ± 0.02 | 0.868 ± 0.022
C=CC(=O)Nc1ccc2ncnc(Nc3ccc(OCc4cccc(F)c4)c(Cl)c3)c2c1 | 0.905 ± 0.016 | 0.854 ± 0.043 | 0.92 ± 0.014 | 0.93 ± 0.023 | 0.815 ± 0.021 | 0.623 ± 0.016
CS(=O)(=O)CCNCc1ccc(-c2ccc3ncnc(Nc4ccc(OCc5cccc(F)c5)c(Cl)c4)c3c2)o1 [Lapatinib ditosylate; Lapatinib; Lapatinib Ditosylate] | 0.9643 ± 0.0055 | 0.00258 ± 0.00055 | 0.968 ± 0.014 | 0.0327 ± 0.0022 | 0.947 ± 0.0092 | 0.00168 ± 0.00026
CCCCC#Cc1nc(N)c2ncn([C@@H]3O[C@H](C(=O)NCC)[C@@H](O)[C@H]3O)c2n1 | 1.01 ± 0.015 | 0.979 ± 0.011 | 1.007 ± 0.0058 | 1.01 ± 0.014 | 1.01 | 1.003 ± 0.0058
O=c1[nH]cc(F)c(=O)[nH]1 [5-Fluorouracil] | 0.98 ± 0.002 | 0.766 ± 0.0085 | 0.981 ± 0.012 | 0.984 ± 0.015 | 0.9837 ± 0.0084 | 0.729 ± 0.03
O=c1[nH]cc(F)c(=O)[nH]1 [5-Fluorouracil; Fluorouracil] | 1.043 ± 0.0058 | 0.706 ± 0.037 | 1.01 ± 0.015 | 0.838 ± 0.011 | 0.971 ± 0.0044 | 0.522 ± 0.032
CN(C(Cc1ccc(OS(=O)(=O)c2cccc3cnccc23)cc1)C(=O)N1CCN(c2ccccc2)CC1)S(=O)(=O)c1cccc2cnccc12 (centres undefined) | 1.02 ± 0.011 | 0.993 ± 0.015 | 1.007 ± 0.0058 | 0.974 ± 0.029 | 1.01 | 1.01
CN1CC[C@H](c2c(O)cc(O)c3c(=O)cc(-c4ccccc4Cl)oc23)[C@H](O)C1 [Flavopiridol hydrochloride] | 0.0447 ± 0.0058 | 0.0238 ± 0.0012 | 0.066 ± 0.0098 | 0.0883 ± 0.016 | 0.0103 ± 0.0015 | 0.00802 ± 0.0019
